What all share (assay): NCI-60 one-dose screen, 48 h (100 = growth as untreated, 0 = no growth, -100 = all killed)
In assay [1] the test system is T-47D breast. Particulars: 10 µM unless noted.
Assay [2] deals with BT-549 breast. The conditions noted are these: 10 µM unless noted.
Assay [3] concerns MDA-MB-435 melanoma. Particulars: 10 µM unless noted.
The test system of assay [4] is SW-620 colon. Particulars: 10 µM unless noted.
The subject of assay [5] is MCF7 breast. The conditions noted are these: 10 µM unless noted.
The test system of assay [6] is HCT-116 colon. The conditions noted are these: 10 µM unless noted.
Assay [7] deals with HCC-2998 colon. The conditions noted are these: 10 µM.
Assay [8] concerns KM12 colon. The conditions noted are these: 10 µM unless noted.

About 83,000 compounds went through this panel and 20% of them were active in at least one assay; those are over-represented in the sample as a whole.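 48-hour exposure, single concentration, 96-well plates; percent growth endpoint where 0 means no net growth. Active: below 10.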 Unmarked numbers belong to inactive results. Activity calls are given as the source filed them.

The text below walks through data of PubChem BioAssay (NCI).

As for `CC1(O)CC(c2nc(-c3ccc4ccc(-c5ccccc5)nc4c3)c3c(N)nccn23)C1` (stereo not drawn), the growth in assay [1] was 2.62% (active); in assay [2] it was 19.5%; in assay [3], 36.3%; in assay [4], 35.4%; in assay [5] it was 14.5%; in assay [6], 35.3%. Further, the growth in assay [7] is 48.7%; in assay [8], 8.69% (active).
Take `C[C@@H](C[C@H](CCO)c1cc(C(F)(F)F)cc(C(F)(F)F)c1)c1ccc2ccccc2c1`: the growth in assay [1] was 55.2%; in assay [2] it was 102%; in assay [3], 38.8%; in assay [4] it was 88.7%; in assay [5] it was 78.9%; in assay [6], 67.6%. Moreover, the growth in assay [7] is 86.1%; in assay [8], 71.3%.
On to `CNC(=O)CN1CCC(Oc2cc3c(Nc4cccc(Cl)c4F)ncnc3cc2OC)CC1`, for which the growth in assay [1] was -11.2% (active); in assay [2], 93.5%; in assay [3], 98.2%; in assay [4] it was 71.5%; in assay [5], 51.1%; in assay [6], 54.7%. Also, the growth in assay [7] is 83.2%; in assay [8] it was 81.4%.
In the case of `C=CCCCC(=O)CCC(=O)OCC1O[C@@H](O[C@@H]2C(O)[C@@H](OC(C)=O)C(C)O[C@H]2O[C@H](CC=C)CCCCC)C(O)[C@@H](OC(=O)/C(C)=C/C)[C@@H]1OC(=O)/C=C/c1ccccc1` (stereo partly drawn), the growth in assay [1] was -5.16% (active); in assay [2], 16.7%; in assay [3] it was 9.15% (active); in assay [4], 30.6%; in assay [5] it was 17.6%; in assay [6], 13.7%. Also, the growth was 44.1% in assay [7] and 22.3% in assay [8].
On to `C=CC(=O)N1CCC[C@@H](n2nc(-c3ccc(Oc4ccccc4)cc3)c3c(N)ncnc32)C1`, for which the growth in assay [1] was 0.0664% (active); in assay [2], 34.6%; in assay [3], 59.6%; in assay [4], 95.2%; in assay [5], 52.6%; in assay [6], 59.8%. Besides, the growth was 103% in assay [7] and 53.6% in assay [8].
Consider `COc1cc(Nc2c(C#N)cnc3cc(OCCCN4CCN(C)CC4)c(OC)cc23)c(Cl)cc1Cl`, for which the growth in assay [1] was 59.4%; in assay [2] it was 85.2%; in assay [3] it was 31.1%; in assay [4], 37%; in assay [5] it was 58.3%; in assay [6], 23.3%. Further, the growth in assay [7] is 26.9%; in assay [8], 32.9%.
As for `CC(N)C(Cc1ccc(Cl)cc1)c1ccc(Cl)cc1` (stereo not drawn), the growth in assay [1] was 54.8%; in assay [2], 77.6%; in assay [3] it was 56.5%; in assay [4], 57.3%; in assay [5] it was 91.1%; in assay [6], 35%. Moreover, the values for the growth in assay [7] and in assay [8] were -6.15% (active) and 63%, respectively.
With `Cc1cc(N(CCNc2ccnc3cc(Cl)ccc23)Cc2cccs2)nc(Cl)n1`, the growth in assay [1] is -34.3% (active); in assay [2], -55.4% (active); in assay [3] it was -1.48% (active); in assay [4] it was 2.77% (active); in assay [5], 5.64% (active); in assay [6] it was -85% (active). For the same compound, the growth in assay [7] was -14.3% (active); in assay [8], 34%.
In the case of `CCN1CCN(CCCN(C[C@H]2Cc3ccccc3CN2)[C@H]2CCCc3cccnc32)CC1`, the growth in assay [1] was 103%; in assay [2], 79.7%; in assay [3] it was 105%; in assay [4], 89.6%; in assay [5] it was 100%; in assay [6] it was 76.4%. In addition, the growth in assay [7] is 102%; in assay [8], 87.1%.
With `C=CC(=O)Nc1cc(Nc2nccc(-c3cn(C)c4ccccc34)n2)c(OC)cc1N(C)CCN(C)C`, the growth was -60.8% (active) in assay [1]; -39.7% (active) in assay [2]; -93.9% (active) in assay [3]; -63.7% (active) in assay [4]; -61.3% (active) in assay [5]; -79.8% (active) in assay [6]. Besides, the growth was -86.4% (active) in assay [7] and -47.7% (active) in assay [8].
Take `CC[C@@H]1C(=O)N(C)c2cnc(Nc3ccc(C(=O)NC4CCN(C)CC4)cc3OC)nc2N1C1CCCC1`: the growth is -7.47% (active) in assay [1]; 17.5% in assay [2]; 2.22% (active) in assay [3]; 12.3% in assay [4]; 7.63% (active) in assay [5]; 0.114% (active) in assay [6]. Also, the growth in assay [7] is -28.6% (active); in assay [8], 12.9%.
`COC(=O)[C@H](C)NC(=O)[C@@H](OC)[C@@H]1Cc2cc3cc(OC4CC(OC5CC(O)C(O)C(C)O5)C(O)C(C)O4)c(C)c(O)c3c(O)c2C(=O)[C@H]1OC1CC(OC2CC(OC3CC(C)(O)C(O)C(C)O3)C(O)C(C)O2)C(O)C(C)O1` (stereo partly drawn): the growth in assay [1] is 2.98% (active); in assay [2] it was -32.5% (active); in assay [3], -39.3% (active); in assay [4], 10.2%; in assay [5], 8.55% (active); in assay [6] it was 4.37% (active). For the same compound, the growth was -44% (active) in assay [7] and 5.08% (active) in assay [8].
As for `COCCN1CCN(Cc2ccc(-c3n[nH]c4c3C(=O)c3c(NC(=O)NN5CCOCC5)cccc3-4)cc2)CC1`, the growth is 12.7% in assay [1]; -24.2% (active) in assay [2]; -46.4% (active) in assay [3]; -25% (active) in assay [4]; -33.2% (active) in assay [5]; -48.2% (active) in assay [6]. In addition, the growth is -35.8% (active) in assay [7] and -66.3% (active) in assay [8].
With `FC(F)(F)c1ccc(CNc2ccc(Cc3c[nH]c4ncc(Cl)cc34)cn2)cn1`, the growth was -1.92% (active) in assay [1]; 26.3% in assay [2]; 6.37% (active) in assay [3]; 19% in assay [4]; 13.6% in assay [5]; 15.4% in assay [6]. The growth is 18.1% in assay [7] and 7.06% (active) in assay [8].
Consider `COc1ccc(F)c(F)c1C(=O)c1cnc(NC2CCN(S(C)(=O)=O)CC2)nc1N`, for which the growth in assay [1] was -3.23% (active); in assay [2], -11.8% (active); in assay [3] it was -33.3% (active); in assay [4], 0.808% (active); in assay [5] it was 2.53% (active); in assay [6] it was 4.77% (active). In addition, the growth is -26.5% (active) in assay [7] and 4.84% (active) in assay [8].
With `C=C1CC[C@@H]2[C@](C)(COC(C)=O)[C@H](OC(C)=O)CC[C@@]2(C)[C@@H]1C/C=C1/C(=O)OC[C@H]1OC(C)=O`, the growth in assay [1] was 42.8%; in assay [2], 27.4%; in assay [3] it was 33.1%; in assay [4] it was -21.9% (active); in assay [5], 22.9%; in assay [6] it was -37.3% (active). In addition, the growth in assay [7] is 67.3%; in assay [8], 52.8%.
